Assay outcomes: PubChem, National Center for Advancing Translational Sciences (NCATS)
Sm TGR inh: qHTS Assay for the Inhibitors of Schistosoma Mansoni Peroxiredoxins; purified TGR, DTNB reduction, TNB absorbance 405 nm; AID 485364, 2010; actives 3% (n = 360,000); Potency, µM (top dose mostly 114 µM), inactives show at the top dose activity change, negative = inhibition, hits mostly inhibitors; Schistosoma mansoni thioredoxin glutathione reductase (TGR), Q962Y6; also: % is scaled to controls: 0 for no effect and ±100 for the full control effect; nearly all actives have a fitted effect of over 60% in size
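TGR 20 nM + NADPH 100 uM (dispensed conc.), cpd preinc 15 min RT; start with NADPH (500 uM addition) then DTNB (15 mM addition). Kinetic TNB absorbance, 405 nm filter. Four-parameter Hill fit across titration.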
Pf growth 96h: Primary qHTS for delayed death inhibitors of the malarial parasite plastid, 96 hour incubation; P. falciparum luciferase reporter growth, 96 h; Potency, µM (top dose mostly 28.7 µM), for the others: at the top dose activity change, negative = inhibition, actives largely listed as inhibitors; actives 6.9% (n = 320,000); AID 504834, 2011; also: % is scaled to controls: 0 for no effect and ±100 for the full control effect
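Delayed-death screen, second-generation endpoint: infected erythrocytes, 2% hematocrit, 0.05% parasitemia final; 96 hours at 37 C, 5% CO2; luciferase detection reagent; luminescence decrease equals reduced growth.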
AmpC detergent: qHTS Inhibitors of AmpC Beta-Lactamase (assay with detergent); AmpC hydrolysis of nitrocefin, absorbance 480 nm, 0.01% Triton; Potency, µM (series often up to 114 µM), without a hit: at the highest dose activity change, negative = inhibition, most hits filed as inhibitors; actives 0.041% (n = 370,000); AID 485294, 2010;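 also: 0% = no-compound wells and -100% = no-enzyme wells; nearly all actives have a fitted effect of over 25% in size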
Target sequence (P00811 whole entry, looked up): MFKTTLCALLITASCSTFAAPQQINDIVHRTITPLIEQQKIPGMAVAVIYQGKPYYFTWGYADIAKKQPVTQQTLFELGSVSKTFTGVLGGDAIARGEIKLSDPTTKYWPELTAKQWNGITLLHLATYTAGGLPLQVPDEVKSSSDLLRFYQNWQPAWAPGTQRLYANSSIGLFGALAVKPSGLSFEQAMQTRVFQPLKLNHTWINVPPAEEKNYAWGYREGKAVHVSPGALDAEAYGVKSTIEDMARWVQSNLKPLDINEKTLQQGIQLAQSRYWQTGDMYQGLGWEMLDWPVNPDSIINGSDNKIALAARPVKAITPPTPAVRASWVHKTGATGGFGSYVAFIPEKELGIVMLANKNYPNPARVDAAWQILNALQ
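20 mM phosphate pH 7.0 + 0.01% (detergent screen) or 0.0001% Triton X-100; 5.3 nM AmpC reagent; cpd preinc 15 min RT; nitrocefin (800 uM stock) to start; A480 q20 s × 4 min; Activity was normalised to no-enzyme and no-compound control wells.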
AmpC inh no detg: qHTS Inhibitors of AmpC Beta-Lactamase (assay without detergent). actives 0.52% (n = 330,000). Potency, µM (doses to about 57.1 µM), for inactives: at the top dose activity change, negative = inhibition, actives largely listed as inhibitors. P00811. AmpC nitrocefin hydrolysis, absorbance 480 nm, 0.0001% Triton. AID 485341, 2010;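 also: plate controls were no compound for no effect and no enzyme for full effect; nearly all actives have a fitted effect of over 20% in size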
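20 mM phosphate pH 7.0 + 0.01% (detergent screen) or 0.0001% Triton X-100; 5.3 nM AmpC reagent; cpd preinc 15 min RT; nitrocefin (800 uM stock) to start; A480 q20 s × 4 min; Activity was normalised to no-enzyme and no-compound control wells.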
SARS PLpro yeast: qHTS of Yeast-based Assay for SARS-CoV PLP; AID 485353, 2010; Potency, µM (highest dose often 32.9 µM), inactives show top-dose activity, positive = growth rescue, usual class: activators; S. cerevisiae expressing SARS-CoV PLpro, growth rescue; actives 0.19% (n = 330,000); calls by dose curve; also: 0% is about no effect; nearly all actives have a fitted effect of over 55% in size
Pf growth 48h: Primary qHTS for delayed death inhibitors of the malarial parasite plastid, 48 hour incubation; P. falciparum luciferase growth in erythrocytes, 48 h; Potency, µM (highest dose often 28.7 µM), without a hit: top-dose activity change, negative = inhibition, most hits filed as inhibitors; actives 5.9% (n = 310,000); AID 504832, 2011; also: % is scaled to controls: 0 for no effect and ±100 for the full control effect
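In quantitative HTS format, infected erythrocytes bearing luciferase-reporter parasites were treated for a single generation at 37 C. Luminescence after adding detection reagent served as the growth measure.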
The depositor's hits bear a star; ? = inconclusive; nt = no result given; [ ] = another dose, or the depositor's remark. Hits are enriched below; roughly 12% of the tested compounds scored in any of these assays. Unless noted, calls follow the shape of the dose curve; as a rule, active = well fitted curve in the direction sought with a large enough effect; inconclusive = small, poorly fitted or top-dose-only effect, or another doubt; inactive = no such curve, though single readings can be large; an effect the other way counts as inactive or inconclusive. Potency is read from the fitted curve at half-maximal effect.

SMILES	Sm TGR inh	Pf growth 96h	AmpC detergent	AmpC inh no detg	SARS PLpro yeast	Pf growth 48h
C=CCOC(=O)C1=C(C)OC(N)=C(C#N)C1c1ccc(OC)c(CSc2ccccn2)c1 (configuration not stated)	-13%	5%	-5%	-19%	7%	5%
COCC(=O)Nc1ccc(Br)cc1C	13%	5.9µM*	0%	-10%	0%	12%[5.75 µM]
O=S(=O)(c1ccccc1)N1CCN(C(=S)NCCc2ccccc2)CC1	11%	?	-7%	-27%	4%	?
CC(/C=N/NC(=O)Cc1cc(=O)[nH][nH]1)=C\c1ccccc1	-1%	28%	1%	-41%	0%	26%
CCOC(=O)c1ccc(NS(=O)(=O)c2cn(C)c(C)n2)cc1	4%	nt	21%	nt	nt	nt
C#CCOCCOCCOCCNc1nc(N2CCN(C(=O)CCCCCCCCCCNC(=O)[C@H](CCCCN)n3cc(C[C@@H](C)CC)nn3)CC2)nc(N2CCN(C(=O)CCCCCCCCCCNC(=O)[C@H](CCCN=C(N)N)n3cc(C[C@@H](C)CC)nn3)CC2)n1	?	3.3µM*	?	271%	1%	3.3µM*
COc1ccccc1NC(=S)NC(=O)C1CC1	?	15%	-7%	-40%	?	4%
CCOc1cccc(C2/C(=C(/O)c3ccc4c(c3)CC(C)O4)C(=O)C(=O)N2Cc2ccncc2)c1 (configuration not stated)	-2%	-6%	-2%	-52%	-1%	-9%
O=C(N/N=C/C(Br)=C/c1ccccc1)c1cccnc1	-11%	10µM*	2%	-16%	-6%	10µM*
O=C(CCl)NCCCN(C(=O)C(Cl)Cl)c1ccc([N+](=O)[O-])cc1	28µM*	7.4µM*	?	-9%	2%	6.6µM*
CCOc1ccccc1C1CC(c2ccc(Br)cc2)Nc2nc(N)nn21 (configuration not stated)	-8%	7.4µM*	?	143%	-7%	?
COc1ccccc1CC(=O)Nc1ccc(-c2noc(COc3ccc(Cl)c(C)c3)n2)cc1	0%	-12%	-12%	-16%	8%	nt
Cc1cnc(C(=O)Nc2cccc3cccnc23)cn1	6%	4%	?	-16%	16%	0.37µM*
CCC(C)n1ncn(-c2ccc(N3CCN(c4ccc(OC)cc4)CC3)cc2)c1=O (configuration not stated)	-9%	-3%	-9%	-8%	-6%	-8%
CC1CCN(S(=O)(=O)c2cc(C(=O)NC3(C)CCS(=O)(=O)C3)ccc2Br)CC1 (configuration not stated)	-3%	9.3µM*	-4%	6%	16%	?
CC(=O)NC1(C(F)(F)F)N=C2SCCN2C1=O (configuration not stated)	4%	28%	-16%	-12%	7%	nt
O=C(Nc1cnn(Cc2ccc(Cl)cc2)c1)c1cccs1	-5%	6.6µM*	-9%	-27%	0%	4.7µM*
CCNc1nc(NCC)n2c(SCC(=O)Nc3ccc(Br)cc3F)nnc2n1	-2%	?	-14%	2%	-1%	12µM*
C/C(=N/NC(=O)CSc1nc2ccccc2n1C)c1ccco1	1%	?	3%	-27%	-1%	-11%
c1ccc2[nH]ccc2c1	nt	-18%	nt	nt	nt	-12%
CCn1c(SCC(=O)N(Cc2ccccc2)C2CCS(=O)(=O)C2)nc2ccccc2c1=O (configuration not stated)	0%	nt	?	100%	3%	5.2µM*
CCOC(=O)c1cc(C)n(CC2CCC(C(=O)Nc3ccc(OC)cc3)CC2)c1C (configuration not stated)	-10%	nt	26%	nt	nt	nt
COc1ccc(-c2cc(N3C(=O)Nc4ccccc4N3O)n[nH]2)cc1OC	-7%	10%	-7%	8%	12%	12%
COc1cccc(-c2nn(-c3ccccc3)cc2CNC(C)Cn2cncn2)c1 (configuration not stated)	24%	10µM*	-2%	33%	0%	36%
S=C(NCc1cccs1)Nc1ccccc1Cl	11µM*	-16%	9%	-14%	1%	7%
SMILES	Sm TGR inh	Pf growth 96h	AmpC detergent	AmpC inh no detg	SARS PLpro yeast	Pf growth 48h
Cc1ccc(C(=O)NC(C(=O)Nc2ccccc2)c2ccccc2)cc1 (configuration not stated)	23%	-7%	5%	-26%	2%	9.3µM*
O=C(c1c(F)cccc1F)N(C1CCCCC1)C1CCCCC1	12%	-15%	-12%	-2%	2%	10µM*
N#CCC(CNc1ncc(C(F)(F)F)cc1Cl)OC(=O)c1cccc([N+](=O)[O-])c1 (configuration not stated)	9%	4.7µM*	0%	-12%	-17%	13µM*
COC(=O)C1=C(C)Nc2c(c(=O)n(C)c(=O)n2C)C1c1ccc(Cl)cc1 (configuration not stated)	7%	2%	6%	-4%	9%	-23%
Cc1cc(C)cc(C(=O)Nc2c(C(=O)Nc3ccccc3F)oc3ccccc23)c1	18%	nt	0%	nt	nt	nt
CNc1sc(C(=O)c2ccc(F)cc2)c(N)c1-c1nc2ccccc2s1	40µM*	-94%	?	-22%	0%	nt
CCc1oc(C(=O)OC)cc1CSC(=N)N	20µM*	?	11%	-21%	-1%	?
Cc1c(NC(=O)c2ccc(Cl)cc2)cc(C(C)C)c(O)c1S(=O)(=O)c1ccccc1	3%	nt	0%	nt	nt	nt
CCOc1ccc(-n2c(SCC)nc3c(c2=O)SCC3)cc1	-19%	-23%	-15%	-23%	-6%	-5%
Cc1ccc(Cl)cc1N1CCN(C(=O)CNC(=O)c2ccc(Br)o2)CC1	-21%	?	2%	5%	3%	?
Cc1cccc(-c2noc(CCCC(=O)NC3CCCC3)n2)c1	7%	2%	-13%	4%	-3%	-4%
Cn1cc([C@@H]2C[C@H]3CN(Cc4cccc(Cl)c4)C(=O)[C@]34CCCN24)c2ccccc21	-20%	?	-4%	118%	0%	12µM*
CC1(C)Cc2c(sc3c2c(=N)n(Cc2ccco2)c(=O)n3CC(=O)Nc2ccccc2)CO1	21%	8%	-4%	11%	-4%	?
Cc1cc(/C=C(/C#N)c2nc3ccccc3[nH]2)c(C)n1-c1cccc([N+](=O)[O-])c1	4%	2.3µM*	-6%	-8%	-10%	nt
CC(=O)Nc1ccc(Nc2nc(-c3sc(C)nc3C)cs2)cc1	7%	?	-5%	-20%	3%	5%
COc1ccc(CNC(=O)c2ccc(NC(=O)N3CCCCc4ccccc43)cc2)c(OC)c1	9%	nt	0%	nt	nt	nt
